From PubChem
LYPLA1 inh = LYPLA1 (human) inhibition in PME1 counter-screen; inhibition, % at 5.9 µM; recombinant LYPLA1, FP-Rh probe fluorescence polarization; 320,000 compounds, 0.16% hits;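 active = inhibition above the mean of all tested compounds plus 3 SD, set per campaign, cut at about 14% in these data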;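 note: inhibitors block serine hydrolase probe labeling of LYPLA1 so polarization falls; 0% = enzyme with DMSO and 100% = wells lacking LYPLA1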
Fam108B counter = Fam108B inhibition, counter-screen for RBBP9 inhibitors; recombinant Fam108B, FP-Rh probe fluorescence polarization; inhibition, % at 9.51 µM; AID 1947; 300,000 compounds, 0.33% hits;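 active = inhibition above the screen mean inhibition plus 3 SD, computed separately per campaign, cut at about 18% in these data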;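 note: inhibitors lower polarization as less probe binds the enzyme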
GSTO1 counter = blocks human GSTO1 in RBBP9 counter-screen. recombinant GSTO1, activity-based probe fluorescence polarization. inhibition, % at 5.96 µM. 300,000 compounds, 1.1% hits;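 active = inhibition above the campaign mean inhibition plus 3 SD, cut at about 35% in these data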;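 note: 0% = GSTO1-1 with DMSO and 100% = wells lacking GSTO1-1 enzyme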
Target sequence (P78417 whole entry, looked up): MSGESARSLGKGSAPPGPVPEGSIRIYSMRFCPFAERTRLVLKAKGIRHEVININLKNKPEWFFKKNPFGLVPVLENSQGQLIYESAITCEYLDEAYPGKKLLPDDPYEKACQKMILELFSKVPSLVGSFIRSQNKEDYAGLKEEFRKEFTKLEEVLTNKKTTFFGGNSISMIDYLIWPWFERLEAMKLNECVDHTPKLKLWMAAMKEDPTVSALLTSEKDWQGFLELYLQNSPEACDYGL
PME-1 inh = PME-1 (human) inhibition; 320,000 compounds, 0.53% hits; Q9Y570; recombinant PME-1, FP-Rh probe fluorescence polarization; inhibition, % at 5.9 µM;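 active = inhibition above the campaign mean of all compounds plus 3 SD, cut at about 26% in these data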;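 note: competitive labeling of PME-1 active site by serine hydrolase directed probe; 0% = PME-1 with DMSO and 100% = wells lacking PME-1 enzyme; inhibitors block probe labeling so polarization falls and inhibition rises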
LYPLA2 counter = blocks human lysophospholipase 2, a PME1 counter-screen; recombinant LYPLA2, FP-Rh probe fluorescence polarization; inhibition, % at 5.9 µM; 320,000 compounds, 0.38% hits; AID 2177;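 active = inhibition above the screen-wide mean plus 3 SD, limit set per campaign, cut at about 26% in these data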;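 note: 0% = LYPLA2 with DMSO and 100% = wells lacking LYPLA2 enzyme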
Target sequence (O95372 whole entry, looked up): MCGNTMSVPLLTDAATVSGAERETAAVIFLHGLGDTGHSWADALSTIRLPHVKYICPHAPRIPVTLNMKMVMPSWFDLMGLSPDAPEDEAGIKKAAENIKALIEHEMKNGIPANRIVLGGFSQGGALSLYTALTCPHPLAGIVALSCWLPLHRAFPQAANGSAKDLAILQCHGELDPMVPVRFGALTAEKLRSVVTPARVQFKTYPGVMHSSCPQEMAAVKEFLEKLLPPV
PAD4 FP inh = blocks human protein arginine deiminase 4; Q9UM07; inhibition, % at 6.36 µM; 330,000 compounds, 0.41% hits; recombinant PAD4, RCA probe fluorescence polarization;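 active = percent inhibition above a cutoff equal to the mean of all tested compounds plus 3 SD, cut at about 15% in these data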;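 note: 0% = PAD4 with RCA probe and DMSO and 100% = probe without PAD4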
LYPLA2 conf = LYPLA2 (human) inhibition, confirmation counter-screen; shares compounds with LYPLA2 counter; AID 2232; 1,100 compounds, 72% hits; recombinant LYPLA2, FP-Rh probe fluorescence polarization; inhibition, % at 5.9 µM;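 active = mean inhibition across replicates above the hit cutoff set in the primary screen, cut at about 26% in these data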;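 note: blocked labeling of the enzyme by serine hydrolase FP-Rh probe lowers polarization; 0% = enzyme with DMSO and 100% = wells lacking LYPLA2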
PAD4 confirm = confirmation of human PAD4 inhibitors; shares compounds with PAD4 FP inh; recombinant PAD4, RCA probe fluorescence polarization; inhibition, % at 6.36 µM; 1,200 compounds, 28% hits; AID 488796;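 active = mean inhibition across replicates above the hit cutoff set by the earlier primary screen, cut at about 15% in these data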;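 note: inhibitors block active-site labeling by the probe so polarization falls; 0% = PAD4 with probe and DMSO and 100% = probe without PAD4 enzyme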
* = called active by the depositor; x = no result shown; ! = not confirmed by another sample. A selection: hits, their analogues and other compounds. The true share with any hit is near 1.8%.

SMILES	LYPLA1 inh	Fam108B counter	GSTO1 counter	PME-1 inh	LYPLA2 counter	PAD4 FP inh	PAD4 confirm	others
NS(=O)(=O)c1ccc(CCNC(=O)CNCCc2ccccc2)cc1	2.3	2.0	1.7	-4.0	4.5	-7.5	x
COc1ccc(/C=N/Nc2nnc(C)n2N)cc1OC	2.8	-0.5	34.1	0.6	-3.7	25.4*	5.2
Nn1cnnc1N/N=C/c1ccccc1C(F)(F)F	-1.3	-2.2	1.9	-0.3	1.1	39.1*	6.7
Oc1ccc(NC(=S)Nc2ccccc2)cc1	-0.6	-2.4	7.7	-0.1	-2.3	21.5*!	1.6
CC(=O)C1=C(c2ccccc2)N(C(C)=O)n2c(C)nnc2S1	-0.7	1.4	6.2	-0.1	-4.0	68.5*	59.0*
Cc1cc(N/N=C\c2ccccc2)nc(-c2ccccc2O)n1	-10.1	8.2	-7.8	-6.8	-15.7	-0.1	x
COc1ccc(NC(=O)c2cc(C)no2)cc1	0.8	4.1	10.1	1.2	3.5	-3.3	x
CCCn1c(CN2CCN(C(=O)OCC)CC2)nc2cc(NC(=O)CC)ccc21	-1.2	-0.3	9.8	2.7	-4.3	14.9*	2.0
Nc1ccc(-c2c3ccc(=O)cc-3oc3cc(O)ccc23)cc1C(=O)O	8.2	11.1	-2.0	9.1	7.6	22.5*	33.4*
N#CC12COC3(CCCCC3C1(C#N)C#N)OC2=N (configuration not stated)	5.3	-2.6	6.5	12.4	13.7	22.1*	3.7
CCOC(=O)c1sc(NC(=O)C2CC(=O)N(c3ccccc3OC)C2)nc1C (configuration not stated)	-1.7	x	x	4.3	2.4	-0.9	x
Fc1cccc2sc(Nc3nc4c(F)cccc4s3)nc12	-6.9	4.4	-20.9	10.8	-5.0	-6.4	x
CN1CC=C2C(C#N)=C(N)C(C#N)(C#N)C(c3ccsc3)C2C1 (configuration not stated)	4.2	-0.1	-0.8	-2.2	4.2	15.1*	5.8
COc1ccc(CCNC(=O)COc2nsnc2N2CCOCC2)cc1OC	-2.9	1.5	-9.8	1.8	3.2	43.8*	-3.2
O=C(OCC(=O)N1CCN(C(=O)COC(=O)c2ccc(O)cc2O)CC1)c1ccc(O)cc1O	4.3	-0.1	12.0	-0.6	27.9*	4.9	x	LYPLA2 conf=26.8*
CC1CC(C)(C)N2C(=O)C3(Nc4ccccc4S3)c3cccc1c32 (configuration not stated)	1.0	2.0	3.8	4.7	2.3	22.9*	27.7*
COc1ccc(NC(=O)COc2nsnc2N2CCOCC2)cc1	-4.4	1.8	6.0	0.2	1.6	-8.3	x
Cc1nc(C(=O)NCc2ccccc2)sc1C1(C)CC(c2cccc([N+](=O)[O-])c2)=NO1 (configuration not stated)	-4.3	-0.5	-1.2	-3.0	14.3	-4.4	x
CC(/C=C1\SC(=S)N(NC(=O)c2ccc(C)cc2)C1=O)=C\c1ccccc1	-14.1	-21.1	-6.9	-30.8	-35.9	-8.1	x
O=C(NCCCCl)C1CC(=O)N(CCc2ccc(F)cc2)C1 (configuration not stated)	0.9	0.5	6.7	1.1	2.4	-3.7	x
O=CNc1ccc(OC(=O)c2cncc(Br)c2)cc1	1.5	-2.3	4.6	-4.1	-1.9	2.7	x
O=C(CCNC(=O)c1ccccc1)Nc1ccc(Cl)c(S(=O)(=O)N2CCCCC2)c1	x	x	x	x	x	18.8*	0.4
O=C(CSc1ccccc1)Nc1ccc(N2CCOCC2)c(F)c1	-0.1	0.8	7.1	-4.2	-4.9	-1.2	x
COc1ccc(/C=C/c2nc3cc(-c4ccccc4)ccc3o2)cc1O	-11.3	9.2	-3.8	-3.2	-5.1	-0.6	x
CCC(C)(C)C1CCC2(CC1)NC(=O)N(CC(=O)N(C)Cc1ccc(OC(F)F)cc1)C2=O (configuration not stated)	2.7	1.2	2.9	0.1	5.5	2.6	x
Cc1[nH]c2ccccc2c1CCNC(=O)c1c(N)no[n+]1[O-]	-4.6	-0.2	12.2	2.5	-4.1	1.6	x
Cc1cc(C(=O)CSc2nc(N)cc(=O)[nH]2)c(C)n1CC1CCCO1 (configuration not stated)	x	x	x	x	x	28.3*	15.2*
CCN(C(=O)COC(=O)CNS(=O)(=O)c1ccc(SC)c([N+](=O)[O-])c1)C1CCCCC1	4.5	1.4	-3.4	5.9	9.3	4.6	x
